Measured values taken from PubChem BioAssay AID2283197 (EPA ToxCast).
Calls of active or inactive are those of the source. Rule for the calls: active = hit-call score of the fitted dose curve at least 0.9, where 1 is the maximum; inactive = score below 0.9.

What follows are compounds tested against human Protein Kinase D2 (PKD2), PRKD2 (gene 25865) (UniProt Q9BZL6) (assay: NVS_ENZ_hPKD2: NovaScreen (NVS) Enzymatic Assay for human Protein Kinase D2 (PKD2)).
Procedure: NVS_ENZ_hPKD2 is a biochemical, single-readout assay that uses extracted gene-proteins in a cell-free assay. Measurements were taken 1 hour after chemical dosing in a 384-well plate.NVS_ENZ_hPKD2 is one of one assay component(s) measured or calculated from the NVS_ENZ_hPKD2 assay. It is designed to make measurements of enzyme activity, a form of enzyme reporter, as detected with fluorescence intensity signals by Fluorescence and electrophoretic mobility shift technology.Data from the assay component NVS_ENZ_hPKD2 was analyzed into 1 assay endpoint. This assay endpoint, NVS_ENZ_hPKD2, was analyzed in the positive analysis fitting direction relative to DMSO as the negative control and baseline of activity. Using a type of enzyme reporter, loss-of-signal activity can be used to understand changes in the enzymatic activity as they relate to the gene PRKD2. Furthermore, this assay endpoint can be referred to as a primary readout, because this assay has produced multiple assay endpoints where this one serves a enzymatic activity function. To generalize the intended target to other relatable targets, this assay endpoint is annotated to the kinase intended target family, where the subfamily is serine/threonine kinase.
Binding assays used specific radioligands (tritiated, iodinated) with non-radioactive competitive displacement ligands in agonist or antagonist protocols (as indicated) and various reference compounds and inhibitors to titrate specific binding to receptors and transporters. Most enzyme assays (CYPs, kinases, phosphatases, proteases, HDACs) used recombinant protein and specific substrates (fluorescence mostly, some colorimetric and radioactive) and inhibitors, followed by a biochemical separation of substrate and product. All assays for the biochemical HTS were initially run in duplicate at a single concentration (10 uM for CYP450 assays and 25 uM for all others). Assay-chemical combinations meeting a pre-defined threshold (e.g., 30% inhibition and other criteria defined below) were then run in singleton concentration-response format with maximum concentration of 20 uM for CYPs and 50 uM for all others. Each assay was run with positive and negative controls, and concurrent controls on every plate. The follow-up (secondary) screen tested active chemical-pairs in concentration series, as well as a few additional assays not tested in the primary screen, some selected negative inactives, and several cases re-run in the concentration series for confirmatory purposes.

Sequence of human Protein Kinase D2 (PKD2), PRKD2 (gene 25865) (Q9BZL6 whole entry, looked up): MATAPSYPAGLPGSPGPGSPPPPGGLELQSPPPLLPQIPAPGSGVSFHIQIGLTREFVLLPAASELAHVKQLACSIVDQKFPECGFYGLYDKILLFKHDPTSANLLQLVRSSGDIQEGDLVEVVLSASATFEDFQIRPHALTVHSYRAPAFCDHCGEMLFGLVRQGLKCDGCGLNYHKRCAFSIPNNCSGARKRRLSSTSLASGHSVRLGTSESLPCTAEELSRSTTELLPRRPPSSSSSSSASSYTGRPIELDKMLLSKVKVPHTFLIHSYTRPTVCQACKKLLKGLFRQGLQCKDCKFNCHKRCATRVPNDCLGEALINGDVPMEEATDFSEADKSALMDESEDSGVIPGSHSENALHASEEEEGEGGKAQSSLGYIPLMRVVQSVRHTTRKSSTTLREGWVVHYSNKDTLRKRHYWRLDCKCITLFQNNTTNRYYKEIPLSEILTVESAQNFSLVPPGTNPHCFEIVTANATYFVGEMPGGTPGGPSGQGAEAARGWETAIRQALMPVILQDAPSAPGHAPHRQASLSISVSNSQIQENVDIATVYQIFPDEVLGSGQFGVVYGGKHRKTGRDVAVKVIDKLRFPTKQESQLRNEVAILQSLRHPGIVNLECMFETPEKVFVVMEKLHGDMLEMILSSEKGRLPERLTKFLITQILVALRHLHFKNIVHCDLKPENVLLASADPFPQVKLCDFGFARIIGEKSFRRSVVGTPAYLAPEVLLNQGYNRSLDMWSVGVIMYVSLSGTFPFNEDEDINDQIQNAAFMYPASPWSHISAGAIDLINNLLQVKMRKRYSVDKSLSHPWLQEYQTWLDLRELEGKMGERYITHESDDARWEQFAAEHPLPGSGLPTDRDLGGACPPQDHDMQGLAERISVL

| Structure (SMILES) | outcome | AC50 |
| --- | --- | --- |
| O=C(Nc1ccccc1)Nc1cnns1 | inactive |  |
| O=C(Nc1ccccc1)Nc1ccnc(Cl)c1 | inactive |  |
| COc1ccc(C(c2ccc(OC)cc2)C(Cl)(Cl)Cl)cc1 | inactive |  |
| Oc1ccc(Cl)cc1Cc1ccccc1 |  | 25 µM (active) |
